Screening results as filed in PubChem.
Only some compounds are listed: those with a hit (about 21% of all), similar ones and a draw of the others.
Shiga toxin inh: Shiga toxin inhibition; Vero cells, Shiga toxin protein synthesis inhibition reporter; inhibition, % at 38.7 µM; 290,000 compounds, 9.2% hits; AID 2315; in the data active means inhibition mostly above about 28%, no sharp cut-off; inactive means mostly below about 43%
SARS PLP yeast: SARS-CoV PLP inhibition in yeast; S. cerevisiae expressing SARS-CoV PLpro, growth rescue; Potency, µM (series often up to 32.9 µM), most hits filed as activators; 330,000 compounds, 0.19% hits; further: nearly all actives have a fitted effect of over 55% in size
Cycloheximide cs: counter-screen hit for Shiga toxin inhibitors, cycloheximide; 300,000 compounds, 12% hits; cell reporter, cycloheximide protein synthesis inhibition counterscreen; AID 2314; max response, %; in the data active means max response mostly above about 13%, no sharp cut-off; inactive means mostly below about 14%; further: read at 38.3 µM for the half of the compounds with a filed dose
Pf growth 48h: inhibits P. falciparum growth in the first generation, 48 h | 310,000 compounds, 5.9% hits | AID 504832 | Potency, µM (highest dose often 28.7 µM), usual class: inhibitors | P. falciparum luciferase growth in erythrocytes, 48 h; active means well fitted inhibition curve with a large enough effect; inconclusive means small, poorly fitted or top-dose-only effect, or another doubt; inactive means no such curve, though single readings can be large or run the other way
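In quantitative HTS format, infected erythrocytes bearing luciferase-reporter parasites were treated for a single generation at 37 C. Luminescence after adding detection reagent served as the growth measure.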
Pf growth 96h: inhibits malaria parasite growth, 96 h; P. falciparum luciferase reporter growth, 96 h; Potency, µM (highest dose often 28.7 µM), most hits filed as inhibitors; 320,000 compounds, 6.9% hits; AID 504834; active means well fitted inhibition curve with a large enough effect; inconclusive means small, poorly fitted or top-dose-only effect, or another doubt; inactive means no such curve, though single readings can be large or run the other way
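Readout is luminescence from an integrated firefly luciferase in P. falciparum. Red cells, 2% hematocrit and 0.05% parasitemia final, were cultured with compound through two parasite generations (96 hours) at 37 C, 5% CO2.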
NS1 inh: influenza NS1 inhibition; Potency, µM (series often up to 46.1 µM); 270,000 compounds, 0.4% hits; AID 2326; further: actives are rising curves; nearly all actives have a fitted effect of over 50% in size
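In this qHTS, NS1 from influenza A is expressed in budding yeast, where it slows growth. Cells are switched from glucose to 2% galactose medium (pH 6.0, -URA), treated with compound, and growth recovery is read at OD600.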
Of the large screens only hits and unclear results are named; the others gave an inactive call. Unless noted, the call rests on the fitted dose curve.

COc1ccc(OCc2nnc(SCc3ccc(C(=O)O)cc3)o2)cc1	none
COc1ccc(C[C@H]2CN3C(=NC[C@@H]3C)N2CCNC(=O)CCC2CCCCC2)cc1	Pf growth 48h inconclusive, Pf growth 96h inconclusive
CC(=O)Nc1cc(C(=O)N2CCN(C)CC2)ccc1S(=O)(=O)c1ccc(C)cc1	none (no result: Pf growth 48h)
Cc1cc(C(=O)CN2C(=O)NC(c3ccccc3)(c3ccccc3)C2=O)c(C)n1Cc1ccco1	Pf growth 48h 1.3µM, NS1 inh inconclusive
COc1ccc(CNC(=O)COc2cc3c(c4oc(=O)cc(C)c24)CCC(C)(C)O3)cc1OC	SARS PLP yeast inconclusive, Pf growth 48h 10µM, Pf growth 96h 7.4µM
CCOc1ccc(-c2cc(C(=O)N/N=C(\C)c3cccnc3)c3ccccc3n2)c(OCC)c1	SARS PLP yeast inconclusive, Pf growth 48h 13µM, Pf growth 96h inconclusive
O=C(NCCc1c[nH]c2ccccc12)c1cnc2n(c1=O)CCS2	Shiga toxin inh 58.8, Cycloheximide cs 30.5
COc1ccc(N2CCN(C(=O)c3cc(S(=O)(=O)N4CCCCCC4)ccc3OC)CC2)cc1	Pf growth 48h 12µM, Pf growth 96h inconclusive (no result: Shiga toxin inh, Cycloheximide cs, NS1 inh)
COCCn1c(COc2ccc(C)cc2)nc2ccccc21	Shiga toxin inh 71, Cycloheximide cs 42, Pf growth 96h inconclusive
N/C(=N\OC(=O)Cc1ccccc1)c1ccccc1Cl	Shiga toxin inh 93.7, Cycloheximide cs 58.7 (no result: NS1 inh)
C=CCn1c(C)cc(C(=O)COc2ccc(C)nc2[N+](=O)[O-])c1C	Shiga toxin inh 98.0, Cycloheximide cs 74.7
CCOP(=O)(OCC)C(NC(=O)/C=C/c1ccc(OC)cc1)c1ccccc1 (centres undefined)	none (no result: NS1 inh)
Cc1ccc(OCC(=O)NC2CCCCCC2)cc1C	Cycloheximide cs 25, Pf growth 96h 10µM
Clc1cccc(CNc2nnnn2-c2ccccc2)c1	Pf growth 48h inconclusive, Pf growth 96h 14.7µM
CCOc1ccc(NS(=O)(=O)c2ccc(C(=O)NCC(c3ccc(OC)cc3)N3CCCC3)cc2)cc1 (centres undefined)	Pf growth 48h 13µM, Pf growth 96h 13µM (no result: Shiga toxin inh, Cycloheximide cs, NS1 inh)
CC1CC2CCC(O2)C(C)C(=O)OC(C)CC2CCC(O2)C(C)C(=O)OC(C)CC2CCC(O2)C(C)C(=O)OC(C)CC2CCC(O2)C(C)C(=O)O1 (centres undefined)	none (no result: SARS PLP yeast, Pf growth 48h, Pf growth 96h, NS1 inh)
CCOCc1nnc(NC(=O)COc2ccc3c(c2)OCO3)s1	none
COCCN(C(=O)COc1ccccc1C#N)c1c(N)n(Cc2ccccc2)c(=O)[nH]c1=O	Pf growth 96h inconclusive (no result: Shiga toxin inh, Cycloheximide cs, NS1 inh)
CC(C)C(OC(=O)c1cc2c(s1)CCCCC2)C(=O)NC(N)=O (centres undefined)	none
Oc1cccc(C(=S)N2CCC(Cc3ccccc3)CC2)c1	Pf growth 96h inconclusive
O=C(Nc1ccc2ccccc2c1)c1cccnc1	Shiga toxin inh active, Cycloheximide cs 47, Pf growth 96h inconclusive
CCCCNC(=O)Cn1c(=O)c2c(ncn2CC)n(Cc2ccccc2)c1=O	Pf growth 96h 13µM
CN1CCN(Cc2ccc(-c3ccc(Cl)cc3)o2)CC1	Cycloheximide cs 26 (no result: Pf growth 96h)
O=c1ccc2cc(O)c(O)cc2o1	none
COc1ccc(-c2noc(-c3ccccc3Cl)n2)cc1OC	Shiga toxin inh 65.1, Cycloheximide cs 56.1 (no result: Pf growth 96h)
O=C(Nc1cccnc1)c1cccnc1Cl	none
Cc1cc(C(=O)Cn2nc(C(=O)O)c3ccccc3c2=O)c(C)n1-c1ccc(OC(F)F)cc1	Pf growth 48h inconclusive, Pf growth 96h inconclusive
COCCCNc1nc2ccccc2nc1NS(=O)(=O)c1ccccc1	none
COc1ccc(-n2c(C)cc(C(=O)Cn3nnc4ccccc4c3=O)c2C)cc1	Cycloheximide cs 15.4, Pf growth 48h inconclusive
CCN(Cc1ccccc1)C(=O)c1cc2c(=O)oc3ccc(C)cc3c2s1	Pf growth 96h 4.65µM (no result: Pf growth 48h)
C/C(=N\NC(=O)c1nn(C)c(C)c1Br)c1cccc(NC(=O)c2ccc(F)cc2)c1	Shiga toxin inh active, Cycloheximide cs 72, Pf growth 96h inconclusive
C/C(=N/NC(=O)c1ccoc1C)c1cccc(NC(=O)C(F)(F)F)c1	Shiga toxin inh 104, Cycloheximide cs 59
O=C(O)c1cc(N/N=C/c2ccc3c(c2)OCCO3)ccc1Cl	Shiga toxin inh 116, Cycloheximide cs 109
COC(=O)CC1(C(=O)OC)Oc2ccc(Br)cc2C(=O)N1c1cc(Cl)cc(Cl)c1 (centres undefined)	Pf growth 48h 5.22µM, Pf growth 96h 9.28µM
Cc1cc(Cc2cc(Cc3cc(C)cc(C(C)(C)C)c3O)c(C)cc2C)c(O)c(C(C)(C)C)c1	none (no result: Shiga toxin inh, SARS PLP yeast, Cycloheximide cs, Pf growth 48h, Pf growth 96h)
COc1ccc(NC(=O)N(Cc2cc3cc(C)ccc3[nH]c2=O)CC2CCCO2)cc1 (centres undefined)	Pf growth 48h 3.3µM, NS1 inh inconclusive
CCCCCn1c(CCNC(=O)c2cccs2)nc2ccccc21	Pf growth 48h inconclusive
Cc1cc(Nc2nc(Cl)c(Cl)cc2Cl)n(-c2ccccc2)n1	none
Cc1ccc(NC(=O)COC(=O)c2ccccc2Nc2ccccc2)cc1	none
COc1ccc(-c2c(C)oc3c(CN4CCOCC4)c(O)ccc3c2=O)cc1	Pf growth 48h inconclusive, Pf growth 96h inconclusive
Cc1ccc(Cc2cnc(NC(=O)c3cccs3)s2)cc1	Shiga toxin inh 192, SARS PLP yeast inconclusive, Cycloheximide cs 46
NC(=O)CC(NC(=O)c1ccccc1)c1ccc(N2CCN(c3ccc(F)cc3)CC2)c([N+](=O)[O-])c1 (centres undefined)	none
Cc1cc(S(=O)(=O)NCCCN2CCOCC2)ccc1F	Pf growth 96h inconclusive
Cc1ccc2ncnc(Nc3ccccc3)c2c1	none (no result: NS1 inh)
O=C(O)c1cc(S(=O)(=O)Nc2ccc3c(c2)OCCO3)c(Cl)cc1Cl	Shiga toxin inh 137, Cycloheximide cs 73, Pf growth 96h inconclusive
COc1ccc(/C=N/NC(=S)Nc2ccccc2)cc1COc1cccc(C)c1C	Shiga toxin inh 31, Pf growth 96h inconclusive
CCOC(=O)NC(Nc1cc(C)ccn1)(C(F)(F)F)C(F)(F)F	none
CCOC(=O)c1[nH]c2ccc(F)cc2c1NC(=O)CN1CCc2cc(OC)c(OC)cc2C1	Pf growth 48h 12µM, Pf growth 96h inconclusive
CCOC(=O)c1nn(-c2ccccc2)c(=O)c2c(N)scc12	none
Nc1ccc(N=Nc2ccccc2)c(N)n1	Shiga toxin inh 73, Cycloheximide cs 52
CC(=O)N1CCN(CC(=O)Nc2cc(S(=O)(=O)N3CCCCC3)ccc2C)CC1	none (no result: Shiga toxin inh, Cycloheximide cs, Pf growth 48h, Pf growth 96h, NS1 inh)
O=C(Cc1ccccc1F)NC1CCCN(Cc2ccc(Cl)cc2)C1 (centres undefined)	Pf growth 48h inconclusive, Pf growth 96h inconclusive
COc1ccc(OC)c(C2Nc3nc4ccccc4n3C(C)=C2C(=O)Nc2ccc(C)cc2C)c1 (centres undefined)	Pf growth 48h 7.4µM, NS1 inh inconclusive (no result: Pf growth 96h)
CCCCNc1nc(N)ncc1[N+](=O)[O-]	Pf growth 48h inconclusive, Pf growth 96h inconclusive
COc1ccc(-n2nc(C(=O)NCC(=O)N3CCN(C)CC3)c3ccccc3c2=O)cc1	none
Cc1ccccc1C(=O)Nc1ccc(-c2nc3ccc(C(=O)c4ccccc4)cc3[nH]2)cc1	Pf growth 48h 8.28µM, Pf growth 96h inconclusive
CCn1c(C)nc2cc(C(=O)OCCC(F)(F)F)ccc21	Shiga toxin inh 86, Cycloheximide cs 29
Cc1ccc(S(C)(=O)=O)cc1C(=O)Nc1ccc(S(=O)(=O)Nc2nccs2)cc1	Pf growth 96h inconclusive (no result: Shiga toxin inh, Cycloheximide cs, NS1 inh)
